The results in this text go back to PubChem BioAssay (EPA / NIEHS).

Results filed as inconclusive are left out. The source holds several records for some structures; these can differ, active in one and inactive in another. The source made the active and inactive calls. Rule for the calls: active = hit-call score of the fitted dose curve at least 0.9, where 1 is the maximum; inconclusive = response in the unintended direction; inactive = score below 0.9.

Assay [1] has as its target rat Thyrotropin Releasing Hormone Receptor (TRH), Trhr (gene 25570) (UniProt Q01717). Description: NVS_GPCR_rTRH: NovaScreen (NVS) G Protein-Coupled Receptor Assay for rat Thyrotropin Releasing Hormone Receptor (TRH) (AID 2283329).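 Note: hit means lower bound tracer signal versus DMSO baseline.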 The gist of the method: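 Cell-free radioligand binding on rat forebrain membranes; bound tracer measured by filter-based scintillation counting 4 hours after dosing. Loss of signal versus DMSO baseline indicates displacement; primary screen at 25 uM in duplicate, actives then run in concentration series.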

The target of assay [2] is Estrogen receptor (Homo sapiens) (UniProt P03372). Description: OT_ER_ERaERa_1440: Odyssey Thera (OT) 24-hour HEK293T Protein-Complementation Assay for Estrogen Receptor-alpha/-alpha Homodimer (AID 2283349).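 Note: hits raise fluorescence above DMSO for agonists and antagonists alike.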 The gist of the method: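 HEK293T cells stably expressing the human ER alpha ligand-binding domain (aa 310-547) as a homodimer PCA were dosed for 24 hours. Fluorescence intensity was read by laser scanning cytometry, and gain of signal was fitted relative to DMSO vehicle.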

In assay [3] the target is human Peripheral-type Benzodiazepine Receptor (PBR), TSPO (gene 706) (UniProt P30536). As to the kind of experiment: NVS_MP_hPBR: NovaScreen (NVS) Membrane Protein Assay for human Peripheral-type Benzodiazepine Receptor (PBR) (AID 2283331).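 Note: hits reduce radioligand binding relative to DMSO baseline.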 The gist of the method: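 Radioligand displacement on human colonic cell membranes, 1 h incubation; bound radioactivity by filtration and scintillation counting. Primary screen in duplicate at 25 uM single concentration, actives followed up in concentration series; loss of binding versus DMSO.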

Assay [4] has as its target chimpanzee Androgen Receptor (AR), AR (gene 747460) (UniProt O97775). As to the kind of experiment: NVS_NR_cAR: NovaScreen (NVS) Nuclear Receptor Binding Assay for chimpanzee Androgen Receptor (AR) (AID 2283346). The gist of the method: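 Radioligand binding to chimpanzee AR expressed in Sf9/Sf21 cells, cell-free, measured 72 h after dosing by lysate-based scintillation counting. Loss of signal vs DMSO; initial duplicate screen at 25 uM, actives retested in concentration series.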

The target in assay [5] is Estrogen receptor (Homo sapiens) (UniProt P03372). As to the kind of experiment: OT_ER_ERaERa_0480: Odyssey Thera (OT) 8-hour HEK293T Protein-Complementation Assay for Estrogen Receptor-alpha/-alpha Homodimer (AID 2283351).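 Note: rise in fluorescence from reassembled reporter fragments on ERα LBD homodimer in nucleus or whole cell.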 The gist of the method:
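HEK293T cells stably expressing the human ERα ligand-binding domain (aa 310-547) as a homodimer PCA were dosed with compound for 8 h. Gain of fluorescence intensity versus DMSO vehicle was read by laser scanning cytometry.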

Assay [6] deals with bovine Estrogen Receptor (ER), ESR1 (gene 407238) (UniProt P49884). Description: NVS_NR_bER: NovaScreen (NVS) Nuclear Receptor Binding Assay for bovine Estrogen Receptor (ER) (AID 2283345).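 Note: actives lower the bound radioligand count which means they displace the ER ligand.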 The essentials:
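Cell-free radioligand binding with receptor from bovine uterine membranes, read by scintillation counting 18 h after dosing. Loss of specific binding was scored against DMSO; primary screen at 25 uM in duplicate, actives then run as concentration series.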

Assay [7] concerns the target Estrogen receptor (Homo sapiens) (UniProt P03372). As to the kind of experiment: NVS_NR_hER: NovaScreen (NVS) Nuclear Receptor Binding Assay for human Estrogen Receptor (ER) (AID 2283348). The essentials:
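Radioligand competitive displacement binding to estrogen receptor from MCF7 extract, cell-free; 18 h after dosing, scintillation read-out. Primary screen in duplicate at 25 uM; actives followed up in concentration series; loss of signal vs DMSO.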

Assay [8] has as its target Sodium channel protein type 1 subunit alpha (Rattus norvegicus) (UniProt P04774). Description: NVS_IC_rNaCh_site2: NovaScreen (NVS) Ion Channel Assay for rat Sodium Channel, Site 2 (NaCh) (AID 2283322).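 Note: hit means loss of radioligand binding signal relative to DMSO so AC50 marks displacement.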 The gist of the method:
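Membranes: rat forebrain. Format: competitive radioligand displacement, filter separation, scintillation readout, 1 h exposure. Primary screen in duplicate at 25 uM; actives retested in concentration series.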

Assay [9] deals with rat Peripheral-type Benzodiazepine Receptor (PBR), Tspo (gene 24230) (UniProt P16257). Description: NVS_MP_rPBR: NovaScreen (NVS) Membrane Protein Assay for rat Peripheral-type Benzodiazepine Receptor (PBR) (AID 2283335). The gist of the method: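 Radioligand displacement, rat kidney membrane prep, 1 h exposure, filter-based scintillation read; DMSO baseline, loss-of-signal scored. Primary screen at 25 uM in duplicate, actives followed up in concentration series.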

A short description of assay [10]: NVS_IC_rCaBTZCHL: NovaScreen (NVS) Ion Channel Assay for Calcium Channel, Type L, Benzothiazepine Site (CaBTZCHL) (AID 2283337). The essentials:
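Radioligand binding to the benzothiazepine site of L-type Ca channels in rat cortical membranes (cell-free), 1.5 h after dosing; filter-based scintillation counting. Loss of signal relative to DMSO baseline; primary single-concentration screen at 25 uM, actives then run in concentration series.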

rat Peripheral-type Benzodiazepine Receptor (PBR), Tspo (gene 24230), sequence (P16257 whole entry, looked up): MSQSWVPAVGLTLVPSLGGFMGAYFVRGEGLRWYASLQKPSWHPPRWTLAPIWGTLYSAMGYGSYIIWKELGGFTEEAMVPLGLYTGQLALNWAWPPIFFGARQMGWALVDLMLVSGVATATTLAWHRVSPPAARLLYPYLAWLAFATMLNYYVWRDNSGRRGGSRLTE
rat Thyrotropin Releasing Hormone Receptor (TRH), Trhr (gene 25570), sequence (Q01717 whole entry, looked up): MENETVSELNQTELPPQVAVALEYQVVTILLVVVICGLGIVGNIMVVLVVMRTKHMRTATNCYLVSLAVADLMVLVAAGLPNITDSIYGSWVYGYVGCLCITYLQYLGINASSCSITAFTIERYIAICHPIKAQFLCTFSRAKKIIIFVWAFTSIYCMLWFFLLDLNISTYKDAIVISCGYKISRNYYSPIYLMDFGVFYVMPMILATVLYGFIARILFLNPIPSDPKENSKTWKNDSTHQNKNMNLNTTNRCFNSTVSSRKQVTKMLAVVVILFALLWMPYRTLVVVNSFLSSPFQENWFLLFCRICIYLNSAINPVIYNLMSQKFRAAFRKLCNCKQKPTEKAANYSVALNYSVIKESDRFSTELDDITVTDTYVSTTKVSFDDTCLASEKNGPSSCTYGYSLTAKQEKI
human Peripheral-type Benzodiazepine Receptor (PBR), TSPO (gene 706), sequence (P30536 whole entry, looked up): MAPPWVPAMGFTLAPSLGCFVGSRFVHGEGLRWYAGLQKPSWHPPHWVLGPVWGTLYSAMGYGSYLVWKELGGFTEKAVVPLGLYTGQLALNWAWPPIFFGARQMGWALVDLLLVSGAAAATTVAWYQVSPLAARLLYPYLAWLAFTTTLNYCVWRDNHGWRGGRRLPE
chimpanzee Androgen Receptor (AR), AR (gene 747460), sequence (O97775 whole entry, looked up): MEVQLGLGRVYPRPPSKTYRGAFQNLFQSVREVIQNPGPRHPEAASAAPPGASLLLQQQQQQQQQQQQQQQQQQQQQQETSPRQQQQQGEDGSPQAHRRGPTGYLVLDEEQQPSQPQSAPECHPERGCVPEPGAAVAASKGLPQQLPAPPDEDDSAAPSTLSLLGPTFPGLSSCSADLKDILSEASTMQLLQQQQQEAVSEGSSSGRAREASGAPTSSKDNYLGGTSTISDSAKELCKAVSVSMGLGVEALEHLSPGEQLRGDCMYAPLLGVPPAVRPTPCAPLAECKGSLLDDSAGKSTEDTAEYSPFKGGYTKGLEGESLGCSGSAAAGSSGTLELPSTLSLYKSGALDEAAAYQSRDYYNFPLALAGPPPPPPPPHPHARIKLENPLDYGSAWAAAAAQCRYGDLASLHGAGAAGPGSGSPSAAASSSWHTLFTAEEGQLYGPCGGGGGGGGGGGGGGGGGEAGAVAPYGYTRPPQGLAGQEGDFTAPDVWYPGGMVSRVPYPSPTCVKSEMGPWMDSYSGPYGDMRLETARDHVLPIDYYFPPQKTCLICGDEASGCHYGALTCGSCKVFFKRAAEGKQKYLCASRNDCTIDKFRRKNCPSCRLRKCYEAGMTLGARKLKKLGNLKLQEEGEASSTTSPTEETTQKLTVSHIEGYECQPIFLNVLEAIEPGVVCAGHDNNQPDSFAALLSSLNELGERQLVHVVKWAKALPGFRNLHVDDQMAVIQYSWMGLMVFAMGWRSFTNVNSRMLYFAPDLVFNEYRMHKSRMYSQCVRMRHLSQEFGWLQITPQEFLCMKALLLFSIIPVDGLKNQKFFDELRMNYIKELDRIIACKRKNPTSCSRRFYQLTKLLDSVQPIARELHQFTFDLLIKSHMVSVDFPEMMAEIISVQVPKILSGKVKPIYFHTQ
Estrogen receptor (Homo sapiens), sequence (P03372 whole entry, looked up, the tested form may be a part): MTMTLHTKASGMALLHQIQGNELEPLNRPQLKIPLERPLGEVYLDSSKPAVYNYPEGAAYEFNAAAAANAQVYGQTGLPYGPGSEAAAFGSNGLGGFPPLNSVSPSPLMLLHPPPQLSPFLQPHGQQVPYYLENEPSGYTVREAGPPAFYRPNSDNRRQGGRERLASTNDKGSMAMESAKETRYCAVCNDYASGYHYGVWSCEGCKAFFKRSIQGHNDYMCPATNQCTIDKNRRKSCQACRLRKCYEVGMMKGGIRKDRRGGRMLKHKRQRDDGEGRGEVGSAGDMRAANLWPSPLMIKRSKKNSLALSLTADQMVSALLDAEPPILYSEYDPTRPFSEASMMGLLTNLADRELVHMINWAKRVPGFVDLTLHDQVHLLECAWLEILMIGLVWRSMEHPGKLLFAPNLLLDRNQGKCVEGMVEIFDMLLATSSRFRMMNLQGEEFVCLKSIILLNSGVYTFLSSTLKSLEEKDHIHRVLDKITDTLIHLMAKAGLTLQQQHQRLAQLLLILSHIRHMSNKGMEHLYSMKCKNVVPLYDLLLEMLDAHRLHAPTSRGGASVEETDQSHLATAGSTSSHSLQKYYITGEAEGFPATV
bovine Estrogen Receptor (ER), ESR1 (gene 407238), sequence (P49884 whole entry, looked up): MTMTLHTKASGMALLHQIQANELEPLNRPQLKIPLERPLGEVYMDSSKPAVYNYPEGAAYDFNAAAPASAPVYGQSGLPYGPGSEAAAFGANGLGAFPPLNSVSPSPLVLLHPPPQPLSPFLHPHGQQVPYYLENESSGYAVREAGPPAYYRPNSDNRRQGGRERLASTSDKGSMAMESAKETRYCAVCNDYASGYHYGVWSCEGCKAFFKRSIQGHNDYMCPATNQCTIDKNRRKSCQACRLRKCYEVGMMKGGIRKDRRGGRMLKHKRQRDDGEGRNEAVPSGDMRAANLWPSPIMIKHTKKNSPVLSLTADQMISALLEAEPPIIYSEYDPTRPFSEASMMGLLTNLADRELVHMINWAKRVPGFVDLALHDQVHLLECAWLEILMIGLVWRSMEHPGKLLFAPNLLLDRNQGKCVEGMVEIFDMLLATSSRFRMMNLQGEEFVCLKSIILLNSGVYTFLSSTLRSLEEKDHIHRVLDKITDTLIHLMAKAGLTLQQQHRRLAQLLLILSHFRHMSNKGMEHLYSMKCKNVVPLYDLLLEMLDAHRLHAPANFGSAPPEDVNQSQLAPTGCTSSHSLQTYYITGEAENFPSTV

Regarding `CC(C)(C)c1ccc(N)cc1`, the result in assay [1] and in assay [2] was inactive.
As usually defined, the AC50 is the midpoint of the concentration-response curve, whichever way the signal moves. For the molecule `C1=Cc2ccccc2C1`, the AC50 in assay [3] is 15.2 µM (active). Besides, the call in [2] was inactive.
`COC(=O)c1c(C)cc(O)c(C)c1O`: the molecule was called inactive in assay [1], in assay [2] and in assay [5]. The AC50 in assay [4] is 13.6 µM (active).
As to `CC=C1CC2C=CC1C2` (centres undefined), the result in assay [1] and in assay [2] was inactive.
Regarding `CC(=O)OC(C)C`, the molecule was classed as inactive in [1], in assay [6], in assay [7] and in assay [2].
On to `Cc1ccc(C(C)c2ccc(C)c(C)c2)cc1C`, for which the outcome in assay [1] was inactive. Further, in [2], the AC50 is 84.6 µM (active).
For the molecule `CCCCCCCCCCCCCCCC[N+](C)(C)CC`, the molecule was called inactive in assay [8] and in [7]. Besides, the concentration at half-maximal activity (AC50) in [3] is 35.8 µM (active).
Turning to `CO[Si](OC)(OC)c1ccccc1`, the molecule was classed as inactive in assay [1] and in assay [2].
For `CCN(CCC#N)c1ccc(N=Nc2c(Cl)cc([N+](=O)[O-])cc2Cl)cc1`, the molecule was called inactive in assay [1], in [2] and in assay [5]. Besides, the AC50 in assay [4] was 16.1 µM (active).
As for `CCOC(=O)Cc1cccc2ccccc12`, the molecule was classed as inactive in assay [1] and in assay [2].
On to `C=C1C2CCC(C2)C1(C)C` (centres undefined), for which the result in [1], in assay [2] and in [5] was inactive.
As to `O=c1cc(-c2ccccc2)oc2ccccc12`, the half-maximal activity concentration (AC50) is 12.6 µM (active) in [3] and 3.68 µM (active) in [9]. Also, the result in assay [6], in assay [7], in [2] and in assay [5] was inactive.
With `c1c[nH]cn1`, the molecule was called inactive in assay [1] and in [2].
Take `CCO[Si](C)(OCC)OCC`: the molecule was called inactive in [1] and in assay [2].
`CN(C)c1ccc(C(=N)c2ccc(N(C)C)cc2)cc1`: the molecule was called inactive in [1] and in assay [7]. Besides, the AC50 is 2.62 µM (active) in assay [3], 11.6 µM (active) in assay [9], 33.4 µM (active) in assay [2] and 59.1 µM (active) in [5].
Consider `CC(C)C1=CC2=CC[C@@H]3[C@](C)(CCC[C@@]3(C)C(=O)O)[C@H]2CC1`, for which the outcome in [1], in [7] and in [5] was inactive. The AC50 in assay [2] is 12 µM (active).
Consider `CCCCC/C=C\CCC=O`, for which the call in [1] and in assay [2] was inactive.
Take `Cc1cc(C)c(C)cc1C`: the molecule was classed as inactive in [1] and in [2].
Consider `COCc1c(C(C)C)nc(C(C)C)c(/C=C/[C@@H](O)C[C@@H](O)CC(=O)O)c1-c1ccc(F)cc1`, for which, in assay [8], the AC50 was 1.81 µM (active).
Regarding `O=S(=O)(O)c1ccccc1C=Cc1ccc(-c2ccc(C=Cc3ccccc3S(=O)(=O)O)cc2)cc1`, the figures for the AC50 in assay [3] and in assay [9] were 0.6 µM (active) and 2.43 µM (active), respectively. Also, the outcome in assay [6] and in assay [7] was inactive.
As to `O=C(c1ccccc1)c1ccc(O)c(O)c1O`, the result in assay [6] and in assay [7] was inactive.
Regarding `C#CC1(O)CC[C@H]2[C@@H]3CCC4=CCCC[C@@H]4[C@H]3CC[C@@]21C` (some centres undefined), the AC50 is 6.05 µM (active) in assay [6] and 0.258 µM (active) in [7]. For the same molecule, the call in assay [4] and in [7] was inactive.
For the molecule `Cc1cccc(N(C)C(=S)Oc2ccc3ccccc3c2)c1`, the call in [6] and in assay [7] was inactive.
For `CN(C)c1ccc(N=Nc2ccccc2C(=O)O)cc1`, the outcome in assay [6], in [4], in assay [2] and in assay [5] was inactive.
Regarding `CC1=Nc2ccc3ccccc3c2C1(C)C`, the result in assay [6] was inactive.
For `C=CC(=O)OCCOC(=O)C=C`, the molecule was called inactive in assay [6] and in assay [7].
For `O=C(c1ccc(O)cc1)c1ccc(O)cc1O`, the AC50 in assay [6] is 2.12 µM (active); in assay [7] it was 0.481 µM (active).
Take `COc1ccc(-c2coc3cc(O)ccc3c2=O)cc1`: in assay [6], the molecule was called inactive. In addition, the AC50 in [7] is 7.09 µM (active).
As for `O=S1(=O)OC(c2ccc(O)cc2)(c2ccc(O)cc2)c2ccccc21`, the molecule was called inactive in assay [6], in assay [2] and in assay [5]. For the same molecule, in [7], the AC50 was 13.2 µM (active).
`CC(C)c1ccc2c(C(C)C)cc(C(C)C)c(S(=O)(=O)O)c2c1`: the outcome in assay [9], in assay [7] and in assay [2] was inactive.
In the case of `CC(=O)[C@H]1[C@H](C#N)C[C@H]2[C@@H]3CC=C4C[C@@H](O)CC[C@]4(C)[C@H]3CC[C@@]21C`, the molecule was called inactive in [6], in [7] and in [2].
For `CCOC(=O)N1CCC(=C2c3ccc(Cl)cc3CCc3cccnc32)CC1`, the molecule was called inactive in assay [6]. For the same molecule, the concentration at half-maximal activity (AC50) in assay [7] is 0.0259 µM (active).
Take `OC1CCCCCCCCCCC1`: the outcome in assay [6], in assay [4], in assay [2] and in assay [5] was inactive.
As for `[Cl][Bi]([Cl])([c]1ccccc1)([c]1ccccc1)[c]1ccccc1`, the molecule was classed as inactive in [6] and in assay [7].
Regarding `CCO[Si](CCCN=C=O)(OCC)OCC`, in assay [10], the result was inactive.
Regarding `OC1CCCC1`, the molecule was classed as inactive in assay [6], in [7] and in [2].
Take `CC(C)c1ccc2c(c1)CC[C@H]1[C@](C)(CN)CCC[C@]21C`: the molecule was classed as inactive in assay [7].
Consider `Nc1ccc(Oc2ccc(N)c(N)c2)cc1`, for which the outcome in assay [6] and in [7] was inactive.
As to `CCCCCCCC[N+](C)(CCCCCCCC)CCCCCCCC`, the AC50 in [3] is 3.77 µM (active). In addition, the call in assay [2] was inactive.
With `CCOC(=O)c1ccccc1C(=C1C=C(Br)C(=O)C(Br)=C1)c1cc(Br)c(O)c(Br)c1`, the result in assay [6] was inactive.
For the molecule `CCC(=O)Oc1ccc(/C(CC)=C(\CC)c2ccc(OC(=O)CC)cc2)cc1`, the AC50 was 0.00521 µM (active) in [6] and 0.00229 µM (active) in assay [7].
In the case of `COc1cc(NC(=O)CC(C)=O)c(OC)cc1Cl`, the molecule was classed as inactive in assay [7].
Regarding `NC(CO)(CO)CO`, the outcome in [6], in assay [7] and in [2] was inactive.
For the molecule `CCC(C)OC(=O)c1ccc(O)cc1` (centres undefined), the values for the AC50 in [6] and in assay [7] were 9.45 µM (active) and 0.603 µM (active), respectively.
